High-throughput results as filed in PubChem BioAssay.
Only some compounds are listed: those with a hit (about 12% of all), similar ones and a draw of the others.
JMJD2A Tudor – blocks the human JMJD2A Tudor domain. O75164. AlphaScreen JMJD2A-Tudor / H3K4me3 peptide binding. Potency, µM (top dose mostly 114 µM), most hits filed as inhibitors. 390,000 tested, 4.4% active. AID 504339; note: nearly all actives have a fitted effect of over 50% in size
TDP1 inh – blocks human tyrosyl-DNA phosphodiesterase 1. Q9NUW8. recombinant TDP1, AlphaScreen DNA substrate cleavage. Potency, µM (highest dose often 130 µM), actives largely listed as inhibitors. 350,000 tested, 0.28% active. AID 485290; note: nearly all actives have a fitted effect of over 40% in size
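AlphaScreen read-out: signal falls as enzyme removes the 3' tyrosine-FITC from a 5'-biotinylated DNA oligo (15 nM, 5 min, RT). Enzyme was E. coli-made recombinant Tdp1 at 1 nM, exposed to compound for 15 min beforehand; beads 10 ug/ml, 10 min.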
Sfp inh – blocks B. subtilis Sfp PPTase activity; Q9F4F7; Biochemical Sfp PPTase activity, qHTS; Potency, µM, hits mostly inhibitors; 310,000 tested, 3.5% active; AID 1490;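 note: the enzyme is Sfp with the accession as filed and its product quenches rhodamine fluorescence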
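Reaction rates are the 30-min fluorescence difference (ex 525, em 598 nm) in wells containing 15 nM Sfp, 5 uM rhodamine-CoA and 12.5 uM BHQ-2-YbbR at pH 7.6 with 10 mM MgCl2.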
BAZ2B block – blocks human BAZ2B; AlphaScreen BAZ2B-H3K14Ac peptide displacement; Potency, µM (highest dose often 114 µM), usual class: inhibitors; 360,000 tested, 4.4% active; Q9UIF8; note: nearly all actives have a fitted effect of over 60% in size
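Inhibition is scored as reduced AlphaScreen emission. The BAZ2B/b-H3(5-23)K14Ac complex (50 nM each) in PBS pH 7.4, 0.01% Tween-20 meets compound (up to 110 uM) for 30 min at RT before bead addition.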
G9a inh – blocks human histone lysine methyltransferase G9a; Potency, µM (highest dose often 102 µM), hits mostly inhibitors; Q96KQ7; G9a H3K9 monomethylation, AlphaScreen, 2 h; AID 504332; 350,000 tested, 8.8% active; note: nearly all actives have a fitted effect of over 75% in size
Target sequence (Q96KQ7 913-1193 limits assumed): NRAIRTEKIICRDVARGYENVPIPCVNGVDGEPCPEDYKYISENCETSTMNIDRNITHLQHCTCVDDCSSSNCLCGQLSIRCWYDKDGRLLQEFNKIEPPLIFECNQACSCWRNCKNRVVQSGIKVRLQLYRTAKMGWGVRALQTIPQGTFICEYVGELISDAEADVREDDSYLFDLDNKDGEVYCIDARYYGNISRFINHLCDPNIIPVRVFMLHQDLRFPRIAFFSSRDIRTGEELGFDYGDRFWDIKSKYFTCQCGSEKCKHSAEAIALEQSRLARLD
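G9a (20 nM) was preincubated 15 min with compound, then reacted 2 h at room temperature with 500 nM biotin-H3K9 peptide and 20 µM SAM. Monomethyl-H3K9 detected by AlphaScreen using anti-H3K9me1 antibody.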
HP1b chromo inh – HP1-beta chromodomain-methylated histone interaction inhibition; 390,000 tested, 0.56% active; AlphaScreen HP1-beta / biotin-H3K9me3 peptide binding; Potency, µM (doses to about 114 µM), hits mostly inhibitors; P83916; note: nearly all actives have a fitted effect of over 70% in size
Target sequence (P83916 whole entry, looked up): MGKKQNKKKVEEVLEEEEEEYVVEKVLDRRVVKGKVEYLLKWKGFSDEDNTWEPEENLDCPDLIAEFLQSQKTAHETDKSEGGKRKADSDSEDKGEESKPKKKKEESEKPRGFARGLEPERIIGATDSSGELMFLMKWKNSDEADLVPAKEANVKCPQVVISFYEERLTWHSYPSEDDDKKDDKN
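HP1-beta protein (50 nM final) preincubated 30 min at room temperature with biotinylated H3(1-18)K9me3 peptide (50 nM) in PBS pH 7.4, 0.01% Tween-20, then compound added for 30 min. AlphaScreen streptavidin donor/nickel chelate acceptor beads (10 ug/mL final), 30 min dark, luminescence read.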
Each line names hits and unclear results; the compound was inactive in the other large screens; ! = not confirmed by another sample. Calls come from the whole dose curve; as a rule, active = well fitted curve in the direction sought with a large enough effect; inconclusive = small, poorly fitted or top-dose-only effect, or another doubt; inactive = no such curve, though single readings can be large; an effect the other way counts as inactive or inconclusive.

CN(/N=C/c1cc(Br)cc(Br)c1O)c1ccccc1	G9a inh inconclusive (no result: TDP1 inh)
Clc1ccccc1C(c1ccccc1)(c1ccccc1)n1ccnc1	JMJD2A Tudor 28µM, BAZ2B block 22µM
OCCNC1=NCCN1	none
CCOC(=O)c1[nH]cnc1C(=O)Nc1ccccc1OC	JMJD2A Tudor inconclusive, BAZ2B block 89.1µM, G9a inh inconclusive
CCn1c(C)cc(C(=O)COC(=O)c2ccccc2[N+](=O)[O-])c1C	JMJD2A Tudor 45µM, HP1b chromo inh inconclusive (no result: Sfp inh, BAZ2B block, G9a inh)
Cc1nc(C)c(C(=O)Nc2ncc([N+](=O)[O-])s2)o1	JMJD2A Tudor inconclusive, TDP1 inh inconclusive, BAZ2B block inconclusive, G9a inh 10µM
CC1=NN(C(N)=S)C(=O)C1N=Nc1ccccc1C(=O)O (stereo not drawn)	none (no result: TDP1 inh)
C[C@H](CCC(=O)NCC(=O)O)C1CC[C@H]2C3CC[C@@H]4C[C@H](O)CC[C@]4(C)C3C[C@H](O)[C@]12C (stereo partly drawn)	none (no result: JMJD2A Tudor, BAZ2B block, HP1b chromo inh)
CN1CC=C2C(C#N)=C(N)C(C#N)(C#N)C(Cc3ccccc3)C2C1 (stereo not drawn)	none
COc1ccc(NC2CCCN(C(=O)c3cccnc3)C2)cc1 (stereo not drawn)	none
O=C(CCN1CCCCC1)c1ccc2c(c1)OCCO2	G9a inh 8.91µM
O=[N+]([O-])c1ccccc1CCc1cnc(Cl)s1	none (no result: TDP1 inh)
CCC(C(=O)Nc1ccc(C)c(Cl)c1)n1c(=O)c(-c2ccccc2NC(C)=O)nc2ccccc21 (stereo not drawn)	none (no result: Sfp inh)
CCOC(=O)CNC(=O)C(=O)c1c(O)[nH]c2ccccc12	JMJD2A Tudor 50.1µM
COc1ccc(CCNC(=O)CSc2n[nH]c(N)n2)cc1OC	none
COc1ccc(Oc2ccc(/C=C/C(=O)c3ccc(O)cc3)cc2[N+](=O)[O-])cc1	JMJD2A Tudor inconclusive, BAZ2B block inconclusive, G9a inh 39.8µM
Cc1cccc(N=C2NC(=O)/C(=C/c3cccs3)S2)c1	none
C#CCOCCOCCOCCNc1nc(N2CCN(C(=O)Cn3cc(CCO)nn3)CC2)nc(N2CCN(C(=O)[C@H](C(C)C)n3cc(CCO)nn3)CC2)n1	BAZ2B block inconclusive, G9a inh 45µM
CCCCCOc1ccccc1Cn1c(=O)oc2ccc(C)cc21	none (no result: Sfp inh)
COc1ccc2[nH]cc(CCNc3nc(-c4ccc(N(C)C)cc4)nc4ccccc34)c2c1	Sfp inh 17.8µM (no result: JMJD2A Tudor, TDP1 inh, BAZ2B block, HP1b chromo inh)
O=C(CSc1nc(-c2ccccc2)c(-c2ccccc2)[nH]1)NCC1CCCO1 (stereo not drawn)	BAZ2B block inconclusive, G9a inh 28.2µM
COc1ccc(CCN2C(=O)c3[nH]nc(-c4ccccc4O)c3C2c2ccccc2)cc1 (stereo not drawn)	none (no result: Sfp inh)
Oc1ccccc1N=Cc1c(O)ccc2ccccc12	JMJD2A Tudor inconclusive, BAZ2B block 11µM, G9a inh 7.9µM
CCOc1cccc2cc(C(=O)Oc3ccc(OC)cc3)c(=O)oc12	Sfp inh inconclusive, G9a inh 20µM (no result: TDP1 inh)
O=C1c2ccccc2NC(c2ccco2)N1O (stereo not drawn)	G9a inh inconclusive
CCSc1ccccc1C(=O)Nc1ccc(S(=O)(=O)NC(C)=O)cc1	JMJD2A Tudor 50µM, Sfp inh 25µM (no result: G9a inh)
Cc1cc(OCC(=O)NCCO)cc(C)c1Cl	JMJD2A Tudor 89µM
CCOC(=O)CSc1nc2c(c(-c3ccc(C)o3)c1C#N)CCCC2	Sfp inh 14µM, G9a inh inconclusive
Cc1cc(C)cc(NC(=O)CSc2ccc(-c3cccs3)nn2)c1	G9a inh 22µM
CCOC(=O)C(NCc1ccccn1)(NC(=O)c1cccnc1)C(F)(F)F (stereo not drawn)	JMJD2A Tudor 63µM, Sfp inh inconclusive, BAZ2B block 56µM
CCOc1cccc2cc(C(N)=O)c(=N)oc12	G9a inh 32µM
Nc1nc(SC2c3cccc4cccc(c34)C2NS(=O)(=O)c2ccccc2)n[nH]1 (stereo not drawn)	BAZ2B block inconclusive, G9a inh 3.2µM, HP1b chromo inh inconclusive
O=C(O)C1OC(Oc2cc3oc(-c4ccccc4)cc(=O)c3c(O)c2O)C(O)C(O)C1O (stereo not drawn)	JMJD2A Tudor 20µM, Sfp inh 8.9µM, G9a inh 40µM
O=C(N/N=C/c1c(O)ccc2ccccc12)c1[nH]ncc1Br	none
